Results filed as inconclusive are left out. Active and inactive are the calls of the source. Unless noted, the call rests on the fitted dose curve.
Key:
[1] = Nuclear factor erythroid 2-related factor 2/antioxidant responsive element (Nrf2/ARE) small molecule agonists: qHTS cell viability counter screen in human keratinocytes (AID 1919968; active means well fitted curve in the direction sought with a large enough effect in the repeat runs; an effect the other way counts as inactive or inconclusive; further: nearly all actives have a fitted effect of over 55% in size; further: potency means the concentration at half of the fitted maximal effect)
In short: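 Cells of the KeratinoSens line were plated at 1,500 per well and left for 5 h before compound transfer from DMSO stocks. After a 23 h incubation (37 C, 5% CO2), CellTiter-Fluor was added. Signal was taken as fluorescence intensity 1 h later.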

[2] = Nuclear factor erythroid 2-related factor 2/antioxidant responsive element (Nrf2/ARE) small molecule agonists: luciferase reporter gene qHTS assay in human keratinocytes (AID 1919969); further: nearly all actives have a fitted effect of over 35% in size
[3] = biological target: Gonadotropin-releasing hormone receptor (Homo sapiens) (UniProt P30968); assay: Human gonadotropin-releasing hormone receptor (GnRHR) small molecule agonists, calcium flux assay in GnRHR-HEK293 cells (AID 1920063); further: nearly all actives have a fitted effect of over 35% in size; further: potency means the concentration at half of the fitted maximal effect
In short: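 Compounds dissolved in DMSO are pin-transferred onto dye-loaded GnRHR-HEK293 cells, which were seeded 18 h before at 37 C/5% CO2. Calcium signal is read as fluorescence intensity at 1 s intervals for 3 min.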

[4] = biological target: KiSS-1 receptor (Homo sapiens) (UniProt Q969F8); assay: Human kisspeptin (KISS1R) small molecule agonists, calcium flux assay in KISS1R-HEK293 cells (AID 1920064; active means well fitted curve in the direction sought with a large enough effect in the repeat runs; an effect the other way counts as inactive or inconclusive)
In short: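 Cell line: HEK293, stable human KISS1R. Dye loading 1 h at 37 C after 18 h culture. Read: kinetic fluorescence, 480/540 nm, 3 min at 1 s intervals.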

[5] = G protein-coupled receptor (GPCR) small molecule agonists, calcium flux assay: HEK293 wild type cell line counter screen (AID 1920065)
In short: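 Tox21 10K compounds, 15 concentrations each in triplicate, pin-transferred in DMSO onto dye-loaded cells; kinetic read at 480/540 nm for 3 min, 1 s intervals.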

[6] = p53 small molecule agonists, cell-based qHTS assay with rat liver microsomes (AID 1963578)
In short: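 Agonist mode in p53RE-bla reporter cells, with compounds co-incubated 16 h at 37 C alongside 0.5 mg/mL rat liver microsomes and 0.5 mg/mL NADPH (final), followed by a 2 h LiveBLAzer detection step.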

[7] = p53 small molecule agonists, cell-based qHTS assay with human liver microsomes: qHTS cell viability counter screen (AID 1963579); further: nearly all actives have a fitted effect of over 45% in size
In short: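 Metabolically activated exposure: compounds, human liver microsomes and NADPH (0.5 mg/mL final apiece) were added to p53RE-bla cells seeded 5 h earlier, left 16 h at 37 C, and then assessed for viability by CellTiter-Glo luminescence.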

[8] = p53 small molecule agonists, cell-based qHTS assay with rat liver microsomes: qHTS cell viability counter screen (AID 1963580); further: nearly all actives have a fitted effect of over 45% in size
In short: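 Cytotoxicity counter screen: intracellular ATP measured by CellTiter-Glo luminescence in the same wells as the beta-lactamase reporter read, on HCT-116 p53RE-bla cells exposed 16 h at 37 C to compounds with rat liver microsomes and NADPH, each 0.5 mg/mL final.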

[9] = p53 small molecule agonists, cell-based qHTS assay: qHTS cell viability counter screen (AID 1963581); further: nearly all actives have a fitted effect of over 45% in size; further: potency means the concentration at half of the fitted maximal effect
In short: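 ATP content measured by luminescence in HCT-116 p53RE-bla cells treated 16 h at 37 C, same wells as the reporter screen.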

[10] = p53 small molecule agonists, cell-based qHTS assay (AID 1963582; active means well fitted activation curve with a large enough effect in the signal ratio in the repeat runs, not every such curve was filed as active; the % refers to the signal ratio)
In short: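 16 h compound exposure (37 C) of p53 response element–bla cells, preceded by 5 h recovery at 37 C/5% CO2; read-out via LiveBLAzer B/G FRET substrate, 2 h RT, fluorescence intensity.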

[11] = biological target: 5-hydroxytryptamine receptor 2A (Homo sapiens) (UniProt P28223); assay: 5-hydroxytryptamine receptor 2A (HTR2A) small molecule agonists, cell-based qHTS assay (AID 1963587); further: nearly all actives have a fitted effect of over 30% in size
In short: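 CHO cells stably expressing human HTR2A, plated 18 h, loaded with calcium dye 1 h at 37 C. Agonist mode: compounds added and intracellular calcium fluorescence recorded kinetically for 2 min at 1 sec intervals.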

[12] = biological target: Muscarinic acetylcholine receptor M1 (Homo sapiens) (UniProt P11229); assay: Cholinergic receptor muscarinic 1 (CHRM1) small molecule antagonists, cell-based qHTS assay (AID 1963588); further: nearly all actives have a fitted effect of over 40% in size
In short: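 Compounds were tested at 15 concentrations in three independent runs. Dye-loaded CHRM1-CHO cells were exposed 5 min at room temperature before stimulation by acetylcholine added at 50nM. Intracellular calcium was read kinetically on FDSS for 3 min.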

[13] = biological target: Muscarinic acetylcholine receptor M1 (Homo sapiens) (UniProt P11229); assay: Cholinergic receptor muscarinic 1 (CHRM1) small molecule agonists, cell-based qHTS assay (AID 1963589); further: nearly all actives have a fitted effect of over 35% in size
In short: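 Homogeneous fluorescence calcium flux, agonist mode. Human M1-expressing CHO cells; compound dosed at 15 concentrations, three independent runs; signal sampled every 1 sec.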

[14] = cAMP Responsive Elements (CRE) small molecule agonists, cell-based qHTS assay (AID 1963590)
In short: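 HEK 293T cells stably bearing CRE-bla were plated at 2,000 cells per well and rested 18 h. Compounds, positive controls or DMSO were added for 3 h at 37 C. LiveBLAzer B/G substrate was then loaded for 2 h at room temperature.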

[15] = cAMP Responsive Elements (CRE) small molecule antagonists, cell-based qHTS assay (AID 1963591; active means well fitted inhibition curve with a large enough effect in the signal ratio in the repeat runs, not every such curve was filed as active; the % refers to the signal ratio)
In short: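 First, CRE-bla HEK293T cells settled 18 h at 37 C. Next, compound and 0.25 uM final NKH477 were applied for 3 h. Last, LiveBLAzer B/G substrate was loaded for 2 h at room temperature.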

[16] = biological target: Beta-2 adrenergic receptor (Homo sapiens) (UniProt P07550); assay: Adrenergic beta2 receptor (ADRB2) small molecule antagonists, cell-based qHTS assay (AID 1963592); further: series mostly up to about 92 µM; nearly all actives have a fitted effect of over 50% in size
In short: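 Assay format: CHO-ADRB2 cells, 18-20hr seeding at 37C/5% CO2, then compound plus 1nM isoproterenol agonist mix for 0.5hr RT. Homogeneous time-resolved fluorescence cAMP detection after 1hr, expressed as 665/615 nm ratio.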

[17] = biological target: D(2) dopamine receptor (Homo sapiens) (UniProt P14416); assay: Dopamine D2 receptor (DRD2) small molecule agonists, cell-based qHTS assay (AID 1963594); further: nearly all actives have a fitted effect of over 35% in size
In short: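 HEK293 cells stably expressing human DRD2, pre-treated with PDE inhibitor Ro20-1724 (0.1 mM final) and compound 10 min at room temperature, then stimulated with NKH477 (200nM […]) for 30 min. cAMP read by HTRF (665/620 nm).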

[18] = biological target: D(2) dopamine receptor (Homo sapiens) (UniProt P14416); assay: Dopamine D2 receptor (DRD2) small molecule antagonists, cell-based qHTS assay (AID 1963595; active means well fitted inhibition curve with a large enough effect in the signal ratio in the repeat runs, with a control signal flat; the % refers to the signal ratio)
In short: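 In this cell-based antagonist screen, compounds act for 10 min at room temperature before a 30 min challenge with 12 nM quinpirole and 200 nM NKH477. cAMP is quantified by HTRF competition in DRD2-HEK293 cells containing 0.1 mM Ro20-1724.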

[19] = biological target: 5-hydroxytryptamine receptor 2A (Homo sapiens) (UniProt P28223); assay: 5-hydroxytryptamine receptor 2A (HTR2A) small molecule antagonists, cell-based qHTS assay (AID 1963586); further: nearly all actives have a fitted effect of over 45% in size
In short: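 CHO cells stably expressing human HTR2A were plated for 18 h at 37 C, then loaded with calcium dye for 1 h. Compounds were preincubated 5 min at room temperature before DOI (4 nM solution) was added. Kinetic fluorescence was read for 3 min.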

[20] = biological target: Beta-2 adrenergic receptor (Homo sapiens) (UniProt P07550); assay: Adrenergic beta2 receptor (ADRB2) small molecule agonists, cell-based qHTS assay (AID 1963593);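 further: CHO cells stably overexpressing human ADRB2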
In short: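 CHO cells stably over-expressing ADRB2 were plated overnight at 37C, then dosed with compounds plus a stimulation mix containing 100uM IBMX and 25uM Ro-20-1724 for 0.5hr at room temperature. cAMP was measured by HTRF competition, 1hr.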

Measured: Potency

Beta-2 adrenergic receptor (Homo sapiens), sequence (P07550 whole entry, looked up): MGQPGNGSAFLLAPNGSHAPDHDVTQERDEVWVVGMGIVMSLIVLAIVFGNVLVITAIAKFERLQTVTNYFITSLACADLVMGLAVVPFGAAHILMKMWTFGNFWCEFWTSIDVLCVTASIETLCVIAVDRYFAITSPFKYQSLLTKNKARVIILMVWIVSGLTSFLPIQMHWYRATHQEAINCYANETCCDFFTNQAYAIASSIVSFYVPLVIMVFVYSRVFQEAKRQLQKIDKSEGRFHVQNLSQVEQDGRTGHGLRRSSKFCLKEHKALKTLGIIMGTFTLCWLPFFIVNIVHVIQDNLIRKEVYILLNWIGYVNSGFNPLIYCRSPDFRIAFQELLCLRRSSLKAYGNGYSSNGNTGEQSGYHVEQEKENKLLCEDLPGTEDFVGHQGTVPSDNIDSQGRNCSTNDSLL
Gonadotropin-releasing hormone receptor (Homo sapiens), sequence (P30968 whole entry, looked up): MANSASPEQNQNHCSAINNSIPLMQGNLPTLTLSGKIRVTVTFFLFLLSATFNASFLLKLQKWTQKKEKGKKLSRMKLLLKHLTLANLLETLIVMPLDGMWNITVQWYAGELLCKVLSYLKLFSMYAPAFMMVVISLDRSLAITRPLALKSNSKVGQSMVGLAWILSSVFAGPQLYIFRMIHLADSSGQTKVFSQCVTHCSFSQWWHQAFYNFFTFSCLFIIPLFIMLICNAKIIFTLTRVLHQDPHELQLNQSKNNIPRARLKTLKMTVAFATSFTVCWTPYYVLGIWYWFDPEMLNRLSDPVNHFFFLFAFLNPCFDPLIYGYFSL
D(2) dopamine receptor (Homo sapiens), sequence (P14416 whole entry, looked up): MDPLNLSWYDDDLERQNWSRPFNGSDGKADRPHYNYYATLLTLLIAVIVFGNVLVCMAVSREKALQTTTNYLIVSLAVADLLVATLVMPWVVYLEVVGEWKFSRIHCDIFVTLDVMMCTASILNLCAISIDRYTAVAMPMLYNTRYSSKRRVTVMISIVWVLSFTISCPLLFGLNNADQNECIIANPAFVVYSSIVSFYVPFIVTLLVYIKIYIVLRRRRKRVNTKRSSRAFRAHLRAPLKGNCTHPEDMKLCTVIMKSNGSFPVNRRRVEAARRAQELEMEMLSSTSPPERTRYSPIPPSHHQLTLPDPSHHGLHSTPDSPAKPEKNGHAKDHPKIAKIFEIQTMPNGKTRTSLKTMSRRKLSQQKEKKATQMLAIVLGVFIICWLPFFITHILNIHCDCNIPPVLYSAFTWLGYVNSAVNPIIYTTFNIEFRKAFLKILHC
Muscarinic acetylcholine receptor M1 (Homo sapiens), sequence (P11229 whole entry, looked up): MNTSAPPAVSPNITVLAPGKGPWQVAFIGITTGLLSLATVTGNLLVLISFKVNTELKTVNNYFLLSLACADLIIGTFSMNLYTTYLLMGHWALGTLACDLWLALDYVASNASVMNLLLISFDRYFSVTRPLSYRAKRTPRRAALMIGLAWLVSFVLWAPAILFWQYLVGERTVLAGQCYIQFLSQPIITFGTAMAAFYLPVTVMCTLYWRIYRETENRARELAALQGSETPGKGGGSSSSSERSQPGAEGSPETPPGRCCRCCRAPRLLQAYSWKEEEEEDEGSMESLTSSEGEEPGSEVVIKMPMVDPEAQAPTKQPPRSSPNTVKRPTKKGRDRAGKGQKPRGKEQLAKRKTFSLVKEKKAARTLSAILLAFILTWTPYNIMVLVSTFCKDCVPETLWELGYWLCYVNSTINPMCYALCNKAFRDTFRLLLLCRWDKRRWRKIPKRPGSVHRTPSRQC
5-hydroxytryptamine receptor 2A (Homo sapiens), sequence (P28223 whole entry, looked up): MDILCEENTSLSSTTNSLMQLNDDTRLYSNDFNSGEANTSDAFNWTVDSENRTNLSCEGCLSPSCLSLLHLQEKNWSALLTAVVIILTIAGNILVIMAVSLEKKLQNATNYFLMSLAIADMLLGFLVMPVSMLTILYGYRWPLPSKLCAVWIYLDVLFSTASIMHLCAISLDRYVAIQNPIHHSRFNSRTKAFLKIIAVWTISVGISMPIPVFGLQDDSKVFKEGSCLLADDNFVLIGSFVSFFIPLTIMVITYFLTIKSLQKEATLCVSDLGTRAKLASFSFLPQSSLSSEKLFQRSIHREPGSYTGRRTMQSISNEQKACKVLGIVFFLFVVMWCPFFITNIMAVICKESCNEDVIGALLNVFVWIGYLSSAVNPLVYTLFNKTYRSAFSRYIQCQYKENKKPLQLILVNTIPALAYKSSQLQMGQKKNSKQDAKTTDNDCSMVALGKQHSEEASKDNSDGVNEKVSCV
KiSS-1 receptor (Homo sapiens), sequence (Q969F8 whole entry, looked up): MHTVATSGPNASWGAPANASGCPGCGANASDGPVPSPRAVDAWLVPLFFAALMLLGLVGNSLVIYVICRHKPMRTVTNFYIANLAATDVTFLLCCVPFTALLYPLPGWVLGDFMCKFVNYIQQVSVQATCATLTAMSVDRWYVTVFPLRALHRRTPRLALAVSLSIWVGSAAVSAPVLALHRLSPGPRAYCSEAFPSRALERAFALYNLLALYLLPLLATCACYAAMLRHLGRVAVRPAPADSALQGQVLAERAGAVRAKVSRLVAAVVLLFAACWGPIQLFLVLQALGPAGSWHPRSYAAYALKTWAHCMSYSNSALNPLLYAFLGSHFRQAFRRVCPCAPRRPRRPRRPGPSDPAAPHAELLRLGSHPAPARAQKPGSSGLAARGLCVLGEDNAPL

CC(C)N(C)C
not listed: [19] | [20]
inactive: all other assays above

Cc1cc2cc3c(C)cc(=O)oc3c(C)c2o1
not listed: [11] | [12] | [13] | [18] | [19] | [20]
inactive: all other assays above

COC(=O)C1=C(C)NC(C)=C(C(=O)OCCc2ccc(N3CCN(C(c4ccccc4)c4ccccc4)CC3)cc2)C1c1cccc([N+](=O)[O-])c1 (configuration not stated)
inactive: all assays above

CCn1c(=O)c2c(nc(/C=C/c3ccc(OC)c(OC)c3)n2C)n(CC)c1=O
not listed: [14] | [16] | [19] | [20]
inactive: all other assays above

CCCCC(CC)COC(=O)CCCCC(=O)OCc1ccccc1 (configuration not stated)
inactive: all assays above

O=C(O)CCc1nc2ccccc2[nH]1
not listed: [14] | [19] | [20]
inactive: all other assays above

Cc1cc(NC(=O)C(=O)O)cc(C)c1Oc1ccc(O)c2c1CCC2
not listed: [15] | [17]
inactive: all other assays above

C[N+](C)(C)CCOC(N)=O
active: [3] 2.39 µM
not listed: [11] | [12] | [13] | [16] | [19]
inactive: all other assays above

CC(C)C(C)(C)C(C)(C)C(C)(C)S
not listed: [12] | [16] | [17] | [18] | [19] | [20]
inactive: all other assays above

CC(=O)NC1(c2cccc(F)c2)CCN(CC[C@@]2(c3ccc(Cl)c(Cl)c3)CN(c3ccccc3)C(=O)CO2)CC1
active: [1] 48.7 µM | [9] 36.5 µM
not listed: [14] | [15] | [16] | [19] | [20]
inactive: all other assays above

CC(C)c1ccccc1N
not listed: [14] | [20]
inactive: all other assays above

CN(C)C(=O)Oc1cccc([N+](C)(C)C)c1
not listed: [11] | [12] | [13] | [19] | [20]
inactive: all other assays above

C/C=C/C(=O)C1=C(C)CCCC1(C)C
not listed: [15] | [17] | [19] | [20]
inactive: all other assays above

Cc1c(NC(=O)c2cccnc2)c(=O)n(-c2ccccc2)n1C
inactive: all assays above

C[C@@H]1C[C@H]2[C@@H]3CCC4=CC(=O)C=C[C@]4(C)[C@@]3(F)[C@@H](O)C[C@]2(C)[C@@]1(O)C(=O)COC(=O)c1ccncc1
not listed: [11] | [17] | [19] | [20]
inactive: all other assays above

From PubChem BioAssay (Tox21)
